From paper PMC5540273 (PLoS ONE, 2017)

What was measured:
Conditions in all cases: concentration: 1 μM, replicates: in singlicate; n = 1
HASPIN = test system: T1, HASPIN
T1 construct: gene GSG2

HCK = test system: HCK
HIPK1 = test system: HIPK1
HIPK2 = test system: HIPK2
HIPK3 = test system: HIPK3
HIPK4 = test system: HIPK4
HPK1 = test system: HPK1
HUNK = test system: HUNK
ICK = test system: ICK
IGF1R = test system: IGF1R
IKK-alpha = test system: T2, IKK-alpha
T2 construct: gene CHUK

IKK-beta = test system: T3, IKK-beta
T3 construct: gene IKBKB

IKK-epsilon = test system: T4, IKK-epsilon
T4 construct: gene IKBKE

INSRR = test system: INSRR
INSR = test system: INSR
IRAK1 = test system: IRAK1
IRAK3 = test system: IRAK3
IRAK4 = test system: IRAK4
ITK = test system: ITK
[1] = test system: JAK1(JH1domain-catalytic)
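Note: KINOMEscan kinase panel screen.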

| Compound | %Inh (HASPIN) [%] | %Inh (HCK) [%] | %Inh (HIPK1) [%] | %Inh (HIPK2) [%] | %Inh (HIPK3) [%] | %Inh (HIPK4) [%] | %Inh (HPK1) [%] | %Inh (HUNK) [%] | %Inh (ICK) [%] | %Inh (IGF1R) [%] | %Inh (IKK-alpha) [%] | %Inh (IKK-beta) [%] | %Inh (IKK-epsilon) [%] | %Inh (INSRR) [%] | %Inh (INSR) [%] | %Inh (IRAK1) [%] | %Inh (IRAK3) [%] | %Inh (IRAK4) [%] | %Inh (ITK) [%] | %Inh [1] [%] |
| --- | --- | --- | --- | --- | --- | --- | --- | --- | --- | --- | --- | --- | --- | --- | --- | --- | --- | --- | --- | --- |
| COc1ccc(Nc2nccc(NCCNC(=O)c3cc4ccccc4s3)n2)cc1 [GSK1379896] | 0 | 15 | 0 | 0 | 22 | 0 | 44 | 13 | 0 | 0 | 0 | 0 | 0 | 0 | 0 | 0 | 0 | 0 | 8 | 5 |
| c1ccc(-c2cnc3nccnn23)cc1 [AH20685] | 0 | 0 | 0 | 0 | 0 | 0 | 37 | 0 | 0 | 31 | 49 | 1 | 5 | 0 | 24 | 0 | 1 | 8 | 2 | 0 |
| O=C(NC1CCN(c2ccnc(Nc3ccc(F)cc3)n2)C1)c1cc2ccccc2s1 (stereo not shown) [GSK1379716] | 12 | 0 | 0 | 0 | 8 | 0 | 54 | 10 | 0 | 13 | 21 | 0 | 15 | 0 | 70 | 32 | 11 | 17 | 21 | 29 |
| O=C(Nc1cccc(-c2nn3ccccc3c2-c2ccnc(Nc3cccc(F)c3)n2)c1)c1c(F)ccc(F)c1Cl [GSK357952] | 0 | 99.1 | 0 | 13 | 1 | 51 | 13 | 0 | 3 | 17 | 0 | 0 | 65 | 19 | 8 | 83 | 0 | 84 | 12 | 0 |
| CCn1c(-c2nonc2N)nc2c(C#CC(C)(C)O)nc(OC[C@H](N)c3ccccc3)cc21 [GSK943949] | 22 | 0 | 21 | 0 | 14 | 0 | 30 | 3 | 0 | 0 | 0 | 0 | 13 | 0 | 0 | 0 | 0 | 8 | 0 | 19 |
| Nc1n[nH]c2cnc(-c3ccccc3)cc12 [SB-642124] | 68 | 0 | 64 | 78 | 88 | 7 | 58 | 0 | 26 | 0 | 55 | 64 | 13 | 100 | 0 | 49 | 3 | 32 | 13 | 37 |
| Cl.Cl.NCC(NCc1ccc(-c2ccnc3[nH]ccc23)s1)c1ccccc1 (stereo not shown) [GSK1321565] | 99.8 | 0 | 53 | 55 | 71 | 49 | 66 | 0 | 0 | 0 | 68 | 74 | 39 | 0 | 0 | 71 | 20 | 7 | 13 | 29 |
| Cc1ccc(C(=O)N2CC[C@@H](O)C2)cc1-n1c(C)cc(OCc2ccc(F)cc2F)c(Br)c1=O | 0 | 66 | 11 | 0 | 0 | 0 | 0 | 0 | 0 | 0 | 0 | 0 | 0 | 0 | 0 | 0 | 0 | 0 | 0 | 0 |
| COc1ccc(CNC(=O)NC2CCN(c3ccnc(Nc4ccc(F)cc4)n3)CC2)cc1 [GSK1379788] | 6 | 0 | 0 | 0 | 9 | 0 | 37 | 14 | 0 | 0 | 1 | 0 | 11 | 0 | 0 | 17 | 24 | 0 | 0 | 11 |
| CC(=O)N1CCN(c2ccc(Nc3nccc(-c4sc(C(C)C)nc4-c4cccc(NS(=O)(=O)c5cccc(Cl)c5)c4)n3)cn2)CC1 [GSK1660437] | 0 | 83 | 40 | 5 | 35 | 82 | 36 | 0 | 0 | 0 | 0 | 0 | 20 | 25 | 8 | 0 | 0 | 0 | 20 | 0 |
| COc1cccc(C2=C(Nc3ccc(Cl)c(C(=O)O)c3)C(=O)NC2=O)c1 [SB-390769] | 0 | 0 | 7 | 0 | 11 | 0 | 55 | 0 | 10 | 26 | 100 | 100 | 91.1 | 8 | 100 | 48 | 0 | 31 | 14 | 100 |
| Nc1ncc(-c2cccnc2)c2scc(-c3ccc4c(c3)CCN4C(=O)Cc3ccccc3)c12 [GSK683281] | 0 | 25 | 20 | 0 | 35 | 0 | 63 | 34 | 8 | 0 | 0 | 11 | 46 | 0 | 0 | 10 | 17 | 5 | 18 | 19 |
| COC(=O)Nc1nc2ccc(Oc3ccc(NC(=O)Nc4cc(C(F)(F)F)ccc4F)cc3)cc2n1C.Cl [GW692089] | 50 | 0 | 0 | 3 | 0 | 69 | 0 | 12 | 0 | 0 | 77 | 18 | 0 | 0 | 0 | 18 | 0 | 0 | 0 | 3 |
| COC(=O)Nc1nc2cc(Oc3ccc(NC(=O)Nc4cc(C(F)(F)F)ccc4F)cn3)ccc2[nH]1.Cl.Cl [GW681170] | 47 | 15 | 0 | 0 | 0 | 91.6 | 16 | 7 | 0 | 12 | 66 | 17 | 0 | 0 | 0 | 49 | 0 | 3 | 0 | 30 |
| Fc1ccc(-c2ncn(C3CCNCC3)c2-c2ccnc(Oc3ccc(-c4ccccc4)cc3)n2)cc1 [SB-245391] | 24 | 31 | 5 | 0 | 31 | 27 | 29 | 38 | 25 | 48 | 32 | 32 | 0 | 37 | 22 | 11 | 0 | 0 | 0 | 10 |
| CC(=O)Nc1nc2cnc(Nc3cc(NC(=O)c4cccc(C5(C#N)CC5)c4Cl)ccc3C)nc2s1 | 0 | 53 | 27 | 0 | 0 | 6 | 1 | 12 | 0 | 0 | 7 | 6 | 0 | 0 | 0 | 10 | 24 | 21 | 0 | 17 |
| O=C(Nc1cccc(Oc2ccc3nc(NC(=O)C4CC4)cn3n2)c1)c1ccccc1C(F)(F)F | 0 | 69 | 28 | 0 | 0 | 1 | 10 | 0 | 0 | 0 | 0 | 0 | 0 | 0 | 0 | 0 | 5 | 0 | 0 | 8 |
| c1ccc(Oc2ccc(Nc3ccnc4cc(-c5ccc(CNCCN6CCOCC6)o5)ccc34)cc2)nc1 [GW567145] | 43 | 76 | 0 | 0 | 10 | 0 | 15 | 12 | 0 | 0 | 28 | 0 | 27 | 0 | 11 | 20 | 0 | 0 | 0 | 5 |
| CSc1cccc2c(-c3ccncn3)c(-c3ccc(F)cc3)nn12 [GW514786] | 17 | 0 | 9 | 0 | 10 | 32 | 21 | 8 | 0 | 19 | 0 | 0 | 5 | 3 | 10 | 10 | 24 | 0 | 10 | 1 |
| COc1ccc(Nc2nccc(N3CCC(NC(=O)Nc4cccc(OC)c4)C3)n2)cc1 (stereo not shown) [GSK1379742] | 10 | 0 | 0 | 28 | 19 | 0 | 56 | 24 | 0 | 0 | 24 | 19 | 0 | 0 | 0 | 0 | 15 | 6 | 11 | 12 |
